# Where two headings read alike, the source gives them in different places.
# Key:
# ASK2 = test system: T1, ASK2; conditions: concentration: 1 μM,replicates: in singlicate; n = 1
# T1 construct: gene MAP3K6
# AURKA = conditions: concentration: 1 μM,replicates: in singlicate; n = 1
# AURKB = conditions: concentration: 1 μM,replicates: in singlicate; n = 1
# AURKC = conditions: concentration: 1 μM,replicates: in singlicate; n = 1
# AXL = conditions: concentration: 1 μM,replicates: in singlicate; n = 1
# BIKE = test system: T2, BIKE; conditions: concentration: 1 μM,replicates: in singlicate; n = 1
# T2 construct: gene BMP2K
# BLK = conditions: concentration: 1 μM,replicates: in singlicate; n = 1
# BMPR1A = conditions: concentration: 1 μM,replicates: in singlicate; n = 1
# BMPR1B = conditions: concentration: 1 μM,replicates: in singlicate; n = 1
# BMPR2 = conditions: concentration: 1 μM,replicates: in singlicate; n = 1
# BMX = conditions: concentration: 1 μM,replicates: in singlicate; n = 1
# BRAF = conditions: concentration: 1 μM,replicates: in singlicate; n = 1
# BRK = test system: T3, BRK; conditions: concentration: 1 μM,replicates: in singlicate; n = 1
# T3 construct: gene PTK6
# BRSK1 = conditions: concentration: 1 μM,replicates: in singlicate; n = 1
# BRSK2 = conditions: concentration: 1 μM,replicates: in singlicate; n = 1
# BTK = conditions: n = 1
# BUB1 = conditions: concentration: 1 μM,replicates: in singlicate; n = 1
# CAMK1B = conditions: concentration: 1 μM,replicates: in singlicate; n = 1
# CAMK1D = conditions: concentration: 1 μM,replicates: in singlicate; n = 1
# CAMK1G = conditions: concentration: 1 μM,replicates: in singlicate; n = 1
# [1] = concentration: 1 μM,replicates: in singlicate
# 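Further: KINOMEscan kinase panel screen.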
smiles,measurement,setting,value
CS(=O)(=O)Nc1ccc(-c2ccnc3[nH]ccc23)cc1 [GSK993273],%Inh,ASK2,21%
same,%Inh,AURKA,39%
same,%Inh,AURKB,48%
same,%Inh,AURKC,76%
same,%Inh,AXL,76%
same,%Inh,BIKE,97.5%
same,%Inh,BLK,0%
same,%Inh,BMPR1A,1%
same,%Inh,BMPR1B,3%
same,%Inh,BMPR2,43%
same,%Inh,BMX,0%
same,%Inh,BRAF,0%
same,%Inh,BRK,0%
same,%Inh,BRSK1,8%
same,%Inh,BRSK2,0%
same,%Inh,BTK; [1],0%
same,%Inh,BUB1,35%
same,%Inh,CAMK1B,27%
same,%Inh,CAMK1D,38%
same,%Inh,CAMK1G,30%
O=C(Nc1ccccc1)c1cccc(Oc2ccc3nccn3n2)c1,%Inh,ASK2,3%
same,%Inh,AURKA,0%
same,%Inh,AURKB,4%
same,%Inh,AURKC,28%
same,%Inh,AXL,0%
same,%Inh,BIKE,5%
same,%Inh,BLK,9%
same,%Inh,BMPR1A,0%
same,%Inh,BMPR1B,14%
same,%Inh,BMPR2,22%
same,%Inh,BMX,17%
same,%Inh,BRAF,3%
same,%Inh,BRK,0%
same,%Inh,BRSK1,7%
same,%Inh,BRSK2,0%
same,%Inh,BTK; [1],0%
same,%Inh,BUB1,0%
same,%Inh,CAMK1B,0%
same,%Inh,CAMK1D,0%
same,%Inh,CAMK1G,0%
NC(=O)c1ccc(-c2cc3ncnc(SCC(=O)O)c3s2)cc1,%Inh,ASK2,0%
same,%Inh,AURKA,0%
same,%Inh,AURKB,80%
same,%Inh,AURKC,33%
same,%Inh,AXL,0%
same,%Inh,BIKE,1%
same,%Inh,BLK,0%
same,%Inh,BMPR1A,0%
same,%Inh,BMPR1B,1%
same,%Inh,BMPR2,0%
same,%Inh,BMX,15%
same,%Inh,BRAF,0%
same,%Inh,BRK,0%
same,%Inh,BRSK1,0%
same,%Inh,BRSK2,0%
same,%Inh,BTK; [1],8%
same,%Inh,BUB1,18%
same,%Inh,CAMK1B,0%
same,%Inh,CAMK1D,5%
same,%Inh,CAMK1G,0%
O=C(Nc1n[nH]c2cc(-c3ccco3)ccc12)C1CC1 [SB-737447],%Inh,ASK2,4%
same,%Inh,AURKA,46%
same,%Inh,AURKB,12%
same,%Inh,AURKC,34%
same,%Inh,AXL,0%
same,%Inh,BIKE,53%
same,%Inh,BLK,0%
same,%Inh,BMPR1A,0%
same,%Inh,BMPR1B,14%
same,%Inh,BMPR2,0%
same,%Inh,BMX,0%
same,%Inh,BRAF,0%
same,%Inh,BRK,0%
same,%Inh,BRSK1,31%
same,%Inh,BRSK2,46%
same,%Inh,BTK; [1],0%
same,%Inh,BUB1,0%
same,%Inh,CAMK1B,0%
same,%Inh,CAMK1D,0%
same,%Inh,CAMK1G,100%
CS(=O)(=O)c1cccc(CNc2nc(Nc3ccc4c(c3)[C@@H]3C[C@@H]4CNC3=O)ncc2C(F)(F)F)c1,%Inh,ASK2,0%
same,%Inh,AURKA,99.4%
same,%Inh,AURKB,95.7%
same,%Inh,AURKC,73%
same,%Inh,AXL,93.2%
same,%Inh,BIKE,96.2%
same,%Inh,BLK,30%
same,%Inh,BMPR1A,0%
same,%Inh,BMPR1B,0%
same,%Inh,BMPR2,0%
same,%Inh,BMX,4%
same,%Inh,BRAF,0%
same,%Inh,BRK,0%
same,%Inh,BRSK1,0%
same,%Inh,BRSK2,0%
same,%Inh,BTK; [1],0%
same,%Inh,BUB1,0%
same,%Inh,CAMK1B,19%
same,%Inh,CAMK1D,0%
same,%Inh,CAMK1G,0%
C[C@@H]1CNc2c(sc3ccc4nc(-c5ccncc5)ccc4c23)C(=O)N1,%Inh,ASK2,0%
same,%Inh,AURKA,0%
same,%Inh,AURKB,17%
same,%Inh,AURKC,9%
same,%Inh,AXL,81%
same,%Inh,BIKE,19%
same,%Inh,BLK,0%
same,%Inh,BMPR1A,12%
same,%Inh,BMPR1B,7%
same,%Inh,BMPR2,0%
same,%Inh,BMX,0%
same,%Inh,BRAF,0%
same,%Inh,BRK,0%
same,%Inh,BRSK1,64%
same,%Inh,BRSK2,59%
same,%Inh,BTK; [1],0%
same,%Inh,BUB1,77%
same,%Inh,CAMK1B,0%
same,%Inh,CAMK1D,25%
same,%Inh,CAMK1G,0%
Cn1cc(-c2cccc3c(N)c(C(N)=O)nnc23)cn1,%Inh,ASK2,33%
same,%Inh,AURKA,6%
same,%Inh,AURKB,27%
same,%Inh,AURKC,53%
same,%Inh,AXL,22%
same,%Inh,BIKE,70%
same,%Inh,BLK,6%
same,%Inh,BMPR1A,16%
same,%Inh,BMPR1B,21%
same,%Inh,BMPR2,72%
same,%Inh,BMX,15%
same,%Inh,BRAF,30%
same,%Inh,BRK,8%
same,%Inh,BRSK1,11%
same,%Inh,BRSK2,18%
same,%Inh,BTK; 1 µM,86%
same,%Inh,BUB1,32%
same,%Inh,CAMK1B,0%
same,%Inh,CAMK1D,29%
same,%Inh,CAMK1G,7%
COc1cc(Nc2nccc(N3CCC(NC(=O)c4cccc(C#N)c4)C3)n2)cc(OC)c1OC (centres unmarked) [GSK1379751],%Inh,ASK2,0%
same,%Inh,AURKA,68%
same,%Inh,AURKB,36%
same,%Inh,AURKC,56%
same,%Inh,AXL,22%
same,%Inh,BIKE,90%
same,%Inh,BLK,0%
same,%Inh,BMPR1A,0%
same,%Inh,BMPR1B,2%
same,%Inh,BMPR2,11%
same,%Inh,BMX,0%
same,%Inh,BRAF,0%
same,%Inh,BRK,0%
same,%Inh,BRSK1,0%
same,%Inh,BRSK2,100%
same,%Inh,BTK; [1],0%
same,%Inh,BUB1,61%
same,%Inh,CAMK1B,22%
same,%Inh,CAMK1D,0%
same,%Inh,CAMK1G,0%
Cc1ccc(CC(=O)N2CCc3cc(-c4cn(C)c5ncnc(N)c45)ccc32)cc1 [GSK2634758],%Inh,ASK2,0%
same,%Inh,AURKA,8%
same,%Inh,AURKB,96.1%
same,%Inh,AURKC,47%
same,%Inh,AXL,98.8%
same,%Inh,BIKE,16%
same,%Inh,BLK,31%
same,%Inh,BMPR1A,0%
same,%Inh,BMPR1B,0%
same,%Inh,BMPR2,0%
same,%Inh,BMX,12%
same,%Inh,BRAF,0%
same,%Inh,BRK,78%
same,%Inh,BRSK1,2%
same,%Inh,BRSK2,0%
same,%Inh,BTK; [1],15%
same,%Inh,BUB1,12%
same,%Inh,CAMK1B,0%
same,%Inh,CAMK1D,19%
same,%Inh,CAMK1G,23%
CCn1c(-c2nonc2N)nc2cncc(Br)c21 [SB-738004],%Inh,ASK2,0%
same,%Inh,AURKA,14%
same,%Inh,AURKB,17%
same,%Inh,AURKC,0%
same,%Inh,AXL,22%
same,%Inh,BIKE,23%
same,%Inh,BLK,0%
same,%Inh,BMPR1A,0%
same,%Inh,BMPR1B,17%
same,%Inh,BMPR2,58%
same,%Inh,BMX,27%
same,%Inh,BRAF,0%
same,%Inh,BRK,10%
same,%Inh,BRSK1,0%
same,%Inh,BRSK2,0%
same,%Inh,BTK; [1],47%
same,%Inh,BUB1,93.7%
same,%Inh,CAMK1B,34%
same,%Inh,CAMK1D,15%
same,%Inh,CAMK1G,16%
O=C(Nc1ccc(Oc2ccc3nc(NC(=O)C4CC4)cn3n2)c(F)c1)c1cccn(-c2ccccc2)c1=O,%Inh,ASK2,0%
same,%Inh,AURKA,0%
same,%Inh,AURKB,4%
same,%Inh,AURKC,42%
same,%Inh,AXL,90.4%
same,%Inh,BIKE,25%
same,%Inh,BLK,90.3%
same,%Inh,BMPR1A,12%
same,%Inh,BMPR1B,0%
same,%Inh,BMPR2,0%
same,%Inh,BMX,46%
same,%Inh,BRAF,41%
same,%Inh,BRK,72%
same,%Inh,BRSK1,3%
same,%Inh,BRSK2,5%
same,%Inh,BTK; [1],0%
same,%Inh,BUB1,0%
same,%Inh,CAMK1B,0%
same,%Inh,CAMK1D,14%
same,%Inh,CAMK1G,0%
Cn1ccc2ncnc(Oc3ccc(NC(=O)Nc4cc(C(C)(C)C)on4)c(Cl)c3)c21,%Inh,ASK2,0%
same,%Inh,AURKA,6%
same,%Inh,AURKB,88%
same,%Inh,AURKC,15%
same,%Inh,AXL,97.2%
same,%Inh,BIKE,0%
same,%Inh,BLK,87%
same,%Inh,BMPR1A,7%
same,%Inh,BMPR1B,16%
same,%Inh,BMPR2,5%
same,%Inh,BMX,33%
same,%Inh,BRAF,76%
same,%Inh,BRK,10%
same,%Inh,BRSK1,8%
same,%Inh,BRSK2,0%
same,%Inh,BTK; [1],0%
same,%Inh,BUB1,5%
same,%Inh,CAMK1B,0%
same,%Inh,CAMK1D,14%
same,%Inh,CAMK1G,12%
O=C(NOCC1CC1)c1cc(Br)c(F)c(F)c1Nc1ccc(I)cc1Cl,%Inh,ASK2,0%
same,%Inh,AURKA,0%
same,%Inh,AURKB,1%
same,%Inh,AURKC,0%
same,%Inh,AXL,2%
same,%Inh,BIKE,0%
same,%Inh,BLK,0%
same,%Inh,BMPR1A,0%
same,%Inh,BMPR1B,0%
same,%Inh,BMPR2,0%
same,%Inh,BMX,0%
same,%Inh,BRAF,0%
same,%Inh,BRK,0%
same,%Inh,BRSK1,0%
same,%Inh,BRSK2,0%
same,%Inh,BTK; [1],0%
same,%Inh,BUB1,0%
same,%Inh,CAMK1B,0%
same,%Inh,CAMK1D,0%
same,%Inh,CAMK1G,0%
COc1ccc(Nc2nccc(N3CCC(NC(=O)c4cccc(C#N)c4)C3)n2)cc1 (centres unmarked) [GSK1379730],%Inh,ASK2,0%
same,%Inh,AURKA,0%
same,%Inh,AURKB,0%
same,%Inh,AURKC,22%
same,%Inh,AXL,21%
same,%Inh,BIKE,22%
same,%Inh,BLK,38%
same,%Inh,BMPR1A,6%
same,%Inh,BMPR1B,0%
same,%Inh,BMPR2,0%
same,%Inh,BMX,0%
same,%Inh,BRAF,0%
same,%Inh,BRK,8%
same,%Inh,BRSK1,0%
same,%Inh,BRSK2,0%
same,%Inh,BTK; [1],28%
same,%Inh,BUB1,53%
same,%Inh,CAMK1B,13%
same,%Inh,CAMK1D,0%
same,%Inh,CAMK1G,0%
C[C@@H](Oc1cc(-n2cnc3cc(-c4ccncc4)ccc32)sc1C(N)=O)c1ccccc1Cl [GSK479719],%Inh,ASK2,8%
same,%Inh,AURKA,0%
same,%Inh,AURKB,48%
same,%Inh,AURKC,100%
same,%Inh,AXL,89%
same,%Inh,BIKE,98.6%
same,%Inh,BLK,0%
same,%Inh,BMPR1A,0%
same,%Inh,BMPR1B,0%
same,%Inh,BMPR2,0%
same,%Inh,BMX,18%
same,%Inh,BRAF,1%
same,%Inh,BRK,15%
same,%Inh,BRSK1,58%
same,%Inh,BRSK2,79%
same,%Inh,BTK; [1],0%
same,%Inh,BUB1,23%
same,%Inh,CAMK1B,18%
same,%Inh,CAMK1D,6%
same,%Inh,CAMK1G,0%
C[C@@H]1CNc2c(sc3ccc4nc(-c5ccc(O)cc5)ccc4c23)C(=O)N1,%Inh,ASK2,0%
same,%Inh,AURKA,42%
same,%Inh,AURKB,24%
same,%Inh,AURKC,0%
same,%Inh,AXL,87%
same,%Inh,BIKE,0%
same,%Inh,BLK,0%
same,%Inh,BMPR1A,27%
same,%Inh,BMPR1B,0%
same,%Inh,BMPR2,7%
same,%Inh,BMX,14%
same,%Inh,BRAF,0%
same,%Inh,BRK,0%
same,%Inh,BRSK1,48%
same,%Inh,BRSK2,72%
same,%Inh,BTK; [1],0%
same,%Inh,BUB1,58%
same,%Inh,CAMK1B,13%
same,%Inh,CAMK1D,0%
same,%Inh,CAMK1G,16%

# Reference: article PMC5540273 (PLoS ONE, 2017)
